Assay results taken from PubChem BioAssay (Tox21).
Records with an inconclusive call do not appear. Calls of active or inactive are those of the source. Unless noted, the call rests on the fitted dose curve.

Legend:
[1] = Nuclear factor erythroid 2-related factor 2/antioxidant responsive element (Nrf2/ARE) small molecule agonists: qHTS cell viability counter screen in human keratinocytes (AID 1919968; active means well fitted curve in the direction sought with a large enough effect in the repeat runs; an effect the other way counts as inactive or inconclusive; further: nearly all actives have a fitted effect of over 55% in size)
Outline: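 Stably transfected HaCaT (KeratinoSens), 1,500/well. Test agents in DMSO were applied for 23 h, 37 C/5% CO2. CellTiter-Fluor was incubated 1 h before the fluorescence read.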

[2] = Nuclear factor erythroid 2-related factor 2/antioxidant responsive element (Nrf2/ARE) small molecule agonists: luciferase reporter gene qHTS assay in human keratinocytes (AID 1919969); further: nearly all actives have a fitted effect of over 35% in size
[3] = target: Gonadotropin-releasing hormone receptor (Homo sapiens) (UniProt P30968); assay: Human gonadotropin-releasing hormone receptor (GnRHR) small molecule agonists, calcium flux assay in GnRHR-HEK293 cells (AID 1920063); further: nearly all actives have a fitted effect of over 35% in size
Outline: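 Stable human GnRHR HEK293 line. 18 h plating, then calcium dye for 1 h at 37 C. Agonist-mode compound addition from DMSO stocks; fluorescence monitored 3 min.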

[4] = target: KiSS-1 receptor (Homo sapiens) (UniProt Q969F8); assay: Human kisspeptin (KISS1R) small molecule agonists, calcium flux assay in KISS1R-HEK293 cells (AID 1920064; active means well fitted curve in the direction sought with a large enough effect in the repeat runs; an effect the other way counts as inactive or inconclusive)
Outline: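 After overnight (18 h) culture at 37 C/5% CO2, human KISS1R-HEK293 cells received calcium dye for 1 h, then test compound; emission at 540 nm (excitation 480 nm) was tracked for 3 min.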

[5] = G protein-coupled receptor (GPCR) small molecule agonists, calcium flux assay: HEK293 wild type cell line counter screen (AID 1920065)
Outline: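 Following 18 h incubation at 37 C/5% CO2, plates got calcium dye for 1 h; compounds, ATP or DMSO were then pinned in and fluorescence followed kinetically (480/540 nm).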

[6] = p53 small molecule agonists, cell-based qHTS assay with human liver microsomes: qHTS cell viability counter screen (AID 1963579); further: nearly all actives have a fitted effect of over 45% in size
Outline: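 Luminescent CellTiter-Glo read-out, 30 min at room temperature, gauged cytotoxicity in p53RE-bla cells exposed 16 h at 37 C to DMSO-dissolved compounds with metabolic activation by human liver microsomes and NADPH, each 0.5 mg/mL final.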

[7] = p53 small molecule agonists, cell-based qHTS assay with rat liver microsomes: qHTS cell viability counter screen (AID 1963580); further: nearly all actives have a fitted effect of over 45% in size
Outline: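 Cytotoxicity counter screen: intracellular ATP read by CellTiter-Glo luminescence in the p53 reporter wells. HCT-116 p53RE-bla cells were treated for 16 h at 37 C alongside rat liver microsomes and NADPH, each 0.5 mg/mL final.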

[8] = p53 small molecule agonists, cell-based qHTS assay: qHTS cell viability counter screen (AID 1963581); further: nearly all actives have a fitted effect of over 45% in size
Outline: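 qHTS counter screen: 16 h compound exposure at 37 C of p53RE-bla HCT-116 cells (4,000 per well, seeded 5 h prior), cell viability by ATP luminescence.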

[9] = target: 5-hydroxytryptamine receptor 2A (Homo sapiens) (UniProt P28223); assay: 5-hydroxytryptamine receptor 2A (HTR2A) small molecule antagonists, cell-based qHTS assay (AID 1963586); further: nearly all actives have a fitted effect of over 45% in size
Outline: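 CHO cells stably expressing human HTR2A were plated for 18 h at 37 C, then loaded with calcium dye for 1 h. Compounds were preincubated 5 min at room temperature before DOI (4 nM solution) was added. Kinetic fluorescence was read for 3 min.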

[10] = target: 5-hydroxytryptamine receptor 2A (Homo sapiens) (UniProt P28223); assay: 5-hydroxytryptamine receptor 2A (HTR2A) small molecule agonists, cell-based qHTS assay (AID 1963587); further: nearly all actives have a fitted effect of over 30% in size
Outline: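 Kinetic calcium-flux fluorescence (2 min, 1 sec intervals) after compound addition in agonist mode. HTR2A-CHO cells were cultured 18 h, then dye-loaded 1 h at 37 C.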

[11] = target: Muscarinic acetylcholine receptor M1 (Homo sapiens) (UniProt P11229); assay: Cholinergic receptor muscarinic 1 (CHRM1) small molecule antagonists, cell-based qHTS assay (AID 1963588); further: nearly all actives have a fitted effect of over 40% in size
Outline: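 Compounds were tested at 15 concentrations in three independent runs. Dye-loaded CHRM1-CHO cells were exposed 5 min at room temperature before stimulation by acetylcholine added at 50nM. Intracellular calcium was read kinetically on FDSS for 3 min.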

[12] = target: Muscarinic acetylcholine receptor M1 (Homo sapiens) (UniProt P11229); assay: Cholinergic receptor muscarinic 1 (CHRM1) small molecule agonists, cell-based qHTS assay (AID 1963589); further: nearly all actives have a fitted effect of over 35% in size
Outline: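 Kinetic fluorescence (1 s intervals) of calcium-sensitive dye in human M1 CHO cells after compound addition; cells pre-incubated 18 h at 37 C/5% CO2 and dye-loaded 1 h.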

[13] = cAMP Responsive Elements (CRE) small molecule agonists, cell-based qHTS assay (AID 1963590)
Outline: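 Test agents in DMSO were incubated 3 h at 37 C/5% CO2 with CRE-bla HEK 293T cells seeded 18 h earlier; LiveBLAzer B/G FRET substrate was added and read after 2 h at room temperature.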

[14] = cAMP Responsive Elements (CRE) small molecule antagonists, cell-based qHTS assay (AID 1963591; active means well fitted inhibition curve with a large enough effect in the signal ratio in the repeat runs, not every such curve was filed as active; the % refers to the signal ratio)
Outline: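 Reporter line CRE-bla HEK 293T in dialyzed-FBS DMEM; cells preincubated 18 h, treated 3 h with compound plus NKH477 (0.25 uM final); LiveBLAzer FRET, 2 h RT.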

[15] = target: Beta-2 adrenergic receptor (Homo sapiens) (UniProt P07550); assay: Adrenergic beta2 receptor (ADRB2) small molecule antagonists, cell-based qHTS assay (AID 1963592); further: series mostly up to about 92 µM; nearly all actives have a fitted effect of over 50% in size
Outline: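 Assay format: CHO-ADRB2 cells, 18-20hr seeding at 37C/5% CO2, then compound plus 1nM isoproterenol agonist mix for 0.5hr RT. Homogeneous time-resolved fluorescence cAMP detection after 1hr, expressed as 665/615 nm ratio.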

[16] = target: D(2) dopamine receptor (Homo sapiens) (UniProt P14416); assay: Dopamine D2 receptor (DRD2) small molecule agonists, cell-based qHTS assay (AID 1963594); further: nearly all actives have a fitted effect of over 35% in size
Outline: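 cAMP accumulation in DRD2-HEK293 cells measured by HTRF after 1 h detection; compounds added 10 min before NKH477 (200nM […]) forskolin-analogue stimulation, 30 min at room temperature, with Ro20-1724 present at 0.1 mM final.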

[17] = target: D(2) dopamine receptor (Homo sapiens) (UniProt P14416); assay: Dopamine D2 receptor (DRD2) small molecule antagonists, cell-based qHTS assay (AID 1963595; active means well fitted inhibition curve with a large enough effect in the signal ratio in the repeat runs, with a control signal flat; the % refers to the signal ratio)
Outline: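 Readout: HTRF cAMP, cAMP-d2 competing with cellular cAMP for anti-cAMP cryptate, read after 1 h. Cells: DRD2-HEK293. Conditions: 0.1 mM Ro20-1724, 12 nM quinpirole, 200 nM NKH477, 30 min RT.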
On the % scale 0 is the no-effect control and ±100 the full control effect.

Chain of Beta-2 adrenergic receptor (Homo sapiens) (P07550 whole entry, looked up): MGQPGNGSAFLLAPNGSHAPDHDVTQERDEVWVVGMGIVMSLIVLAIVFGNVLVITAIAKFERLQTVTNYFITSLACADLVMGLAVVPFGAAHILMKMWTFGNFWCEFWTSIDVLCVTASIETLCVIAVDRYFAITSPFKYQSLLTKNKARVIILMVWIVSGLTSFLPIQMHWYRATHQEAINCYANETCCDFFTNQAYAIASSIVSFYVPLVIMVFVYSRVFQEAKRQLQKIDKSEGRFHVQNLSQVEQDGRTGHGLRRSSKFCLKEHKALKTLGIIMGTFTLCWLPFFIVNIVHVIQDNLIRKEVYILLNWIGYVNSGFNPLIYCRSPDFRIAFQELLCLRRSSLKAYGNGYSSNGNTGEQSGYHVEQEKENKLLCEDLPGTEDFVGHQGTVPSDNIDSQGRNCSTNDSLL
Chain of Muscarinic acetylcholine receptor M1 (Homo sapiens) (P11229 whole entry, looked up): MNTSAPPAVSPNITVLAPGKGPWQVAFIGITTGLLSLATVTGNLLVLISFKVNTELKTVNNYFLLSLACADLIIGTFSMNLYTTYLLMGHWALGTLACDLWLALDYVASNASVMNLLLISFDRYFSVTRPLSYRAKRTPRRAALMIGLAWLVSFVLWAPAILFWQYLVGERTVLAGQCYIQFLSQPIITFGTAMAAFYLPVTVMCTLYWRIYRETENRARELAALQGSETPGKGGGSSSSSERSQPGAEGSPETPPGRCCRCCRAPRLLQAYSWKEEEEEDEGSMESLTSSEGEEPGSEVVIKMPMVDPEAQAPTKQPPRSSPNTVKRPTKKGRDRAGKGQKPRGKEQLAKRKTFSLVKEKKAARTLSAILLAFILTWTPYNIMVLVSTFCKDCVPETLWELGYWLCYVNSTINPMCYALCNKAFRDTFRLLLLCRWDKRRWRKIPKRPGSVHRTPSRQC
Chain of Gonadotropin-releasing hormone receptor (Homo sapiens) (P30968 whole entry, looked up): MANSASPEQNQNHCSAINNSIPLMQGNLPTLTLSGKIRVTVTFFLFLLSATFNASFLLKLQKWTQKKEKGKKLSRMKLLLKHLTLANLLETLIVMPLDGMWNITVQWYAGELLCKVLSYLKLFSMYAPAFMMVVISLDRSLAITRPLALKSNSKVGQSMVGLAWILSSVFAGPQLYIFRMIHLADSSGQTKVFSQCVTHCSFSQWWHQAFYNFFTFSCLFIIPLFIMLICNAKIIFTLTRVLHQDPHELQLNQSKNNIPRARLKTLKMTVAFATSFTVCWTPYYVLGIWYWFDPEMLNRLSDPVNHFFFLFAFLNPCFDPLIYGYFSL
Chain of KiSS-1 receptor (Homo sapiens) (Q969F8 whole entry, looked up): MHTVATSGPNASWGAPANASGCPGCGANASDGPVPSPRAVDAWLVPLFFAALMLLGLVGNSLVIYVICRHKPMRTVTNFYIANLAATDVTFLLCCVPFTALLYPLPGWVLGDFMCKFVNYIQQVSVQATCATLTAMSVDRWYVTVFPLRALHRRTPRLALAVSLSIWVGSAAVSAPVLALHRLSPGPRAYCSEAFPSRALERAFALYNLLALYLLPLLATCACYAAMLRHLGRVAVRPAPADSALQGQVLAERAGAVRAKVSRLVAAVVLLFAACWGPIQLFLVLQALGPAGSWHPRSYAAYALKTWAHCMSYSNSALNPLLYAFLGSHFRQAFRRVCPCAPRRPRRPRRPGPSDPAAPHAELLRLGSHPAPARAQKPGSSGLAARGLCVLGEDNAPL
Chain of D(2) dopamine receptor (Homo sapiens) (P14416 whole entry, looked up): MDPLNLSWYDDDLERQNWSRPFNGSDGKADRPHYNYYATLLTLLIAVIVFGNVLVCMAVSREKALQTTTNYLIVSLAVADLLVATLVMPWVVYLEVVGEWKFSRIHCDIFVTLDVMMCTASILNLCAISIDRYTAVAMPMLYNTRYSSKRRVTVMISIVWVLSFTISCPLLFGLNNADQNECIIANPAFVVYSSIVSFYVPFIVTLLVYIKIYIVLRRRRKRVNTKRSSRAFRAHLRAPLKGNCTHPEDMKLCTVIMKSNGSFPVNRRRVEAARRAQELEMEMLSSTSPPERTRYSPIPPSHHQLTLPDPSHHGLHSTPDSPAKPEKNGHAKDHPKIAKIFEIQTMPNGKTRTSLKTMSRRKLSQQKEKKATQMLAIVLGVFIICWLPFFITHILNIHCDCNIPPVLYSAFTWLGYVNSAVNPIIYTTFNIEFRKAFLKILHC
Chain of 5-hydroxytryptamine receptor 2A (Homo sapiens) (P28223 whole entry, looked up): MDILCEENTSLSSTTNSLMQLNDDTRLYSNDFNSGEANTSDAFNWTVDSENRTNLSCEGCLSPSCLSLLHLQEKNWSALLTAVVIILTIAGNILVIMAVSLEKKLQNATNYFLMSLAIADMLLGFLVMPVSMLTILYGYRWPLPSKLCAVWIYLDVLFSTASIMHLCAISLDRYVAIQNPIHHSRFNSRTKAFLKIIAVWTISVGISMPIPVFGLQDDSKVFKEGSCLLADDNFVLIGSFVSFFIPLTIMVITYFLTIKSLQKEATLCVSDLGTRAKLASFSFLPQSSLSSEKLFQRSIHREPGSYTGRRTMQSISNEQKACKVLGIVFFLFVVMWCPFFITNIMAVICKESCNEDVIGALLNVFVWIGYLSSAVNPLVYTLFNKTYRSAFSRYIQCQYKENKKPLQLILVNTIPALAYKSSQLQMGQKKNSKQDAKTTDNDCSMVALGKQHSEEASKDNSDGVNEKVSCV

CC(C)COC(=O)CCCCC(=O)OCC(C)C
inactive: Potency [1] | Potency [2] | Potency [3] | Potency [4] | Potency [5] | Potency [6] | Potency [7] | Potency [8] | Potency [9] | Potency [10] | Potency [11] | Potency [12] | Potency [13] | Potency [14] | Potency [15] | Potency [16] | Potency [17]

CCCCOCCOCCOCCOCCO
inactive: Potency [1] | Potency [2] | Potency [3] | Potency [4] | Potency [5] | Potency [6] | Potency [7] | Potency [8] | Potency [9] | Potency [10] | Potency [11] | Potency [12] | Potency [13] | Potency [14] | Potency [15] | Potency [16] | Potency [17]

CCOc1ccc(NC(N)=O)cc1
inactive: Potency [1] | Potency [2] | Potency [3] | Potency [4] | Potency [5] | Potency [6] | Potency [7] | Potency [8] | Potency [9] | Potency [10] | Potency [11] | Potency [12] | Potency [13] | Potency [14] | Potency [15] | Potency [16] | Potency [17]

CC(=O)N(CC(O)CO)c1c(I)c(C(=O)NCCO)c(I)c(C(=O)NCC(O)CO)c1I (configuration not stated)
inactive: Potency [1] | Potency [2] | Potency [3] | Potency [4] | Potency [5] | Potency [6] | Potency [7] | Potency [8] | Potency [9] | Potency [10] | Potency [11] | Potency [12] | Potency [13] | Potency [14] | Potency [15] | Potency [16] | Potency [17]

OC1CCCCC1c1ccccc1 (configuration not stated)
inactive: Potency [1] | Potency [2] | Potency [3] | Potency [4] | Potency [5] | Potency [6] | Potency [7] | Potency [8] | Potency [9] | Potency [10] | Potency [11] | Potency [12] | Potency [13] | Potency [14] | Potency [15] | Potency [16]

CCCCCCCCC(CO)CCCCCC (configuration not stated)
inactive: Potency [1] | Potency [2] | Potency [3] | Potency [4] | Potency [5] | Potency [6] | Potency [7] | Potency [8] | Potency [9] | Potency [10] | Potency [11] | Potency [12] | Potency [13] | Potency [14] | Potency [15] | Potency [16] | Potency [17]

CCCCCCC#CC(=O)OC
inactive: Potency [1] | Potency [2] | Potency [3] | Potency [4] | Potency [5] | Potency [6] | Potency [7] | Potency [8] | Potency [9] | Potency [10] | Potency [11] | Potency [12] | Potency [13] | Potency [14] | Potency [15] | Potency [17]

CCCOC(=O)CC
inactive: Potency [1] | Potency [2] | Potency [3] | Potency [4] | Potency [5] | Potency [6] | Potency [7] | Potency [8] | Potency [9] | Potency [10] | Potency [11] | Potency [12] | Potency [13] | Potency [14] | Potency [15] | Potency [16] | Potency [17]

CCCCCCCCCCCCCC(=O)OC
inactive: Potency [1] | Potency [2] | Potency [3] | Potency [4] | Potency [5] | Potency [6] | Potency [7] | Potency [8] | Potency [9] | Potency [10] | Potency [11] | Potency [12] | Potency [13] | Potency [14] | Potency [15] | Potency [17]

Cc1ncc(COP(=O)(O)O)c(C=O)c1O
inactive: Potency [1] | Potency [2] | Potency [3] | Potency [4] | Potency [5] | Potency [6] | Potency [7] | Potency [8] | Potency [9] | Potency [10] | Potency [11] | Potency [12] | Potency [13] | Potency [14] | Potency [15] | Potency [16] | Potency [17]

CC(C)Cn1cnc2c1c(=O)n(C)c(=O)n2C
inactive: Potency [1] | Potency [2] | Potency [3] | Potency [4] | Potency [5] | Potency [6] | Potency [7] | Potency [8] | Potency [9] | Potency [10] | Potency [11] | Potency [12] | Potency [13] | Potency [14] | Potency [15] | Potency [17]

COC(=O)c1cc(Cl)cc(Cl)c1
inactive: Potency [1] | Potency [2] | Potency [3] | Potency [4] | Potency [5] | Potency [6] | Potency [7] | Potency [8] | Potency [9] | Potency [10] | Potency [11] | Potency [12] | Potency [13] | Potency [14] | Potency [15] | Potency [16] | Potency [17]

NC(N)=NCCC[C@H](N)C(=O)O
inactive: activity change, negative = cytotoxicity [1] -4.64% [at 8.39 µM] | activity, positive = activation [2] -5.37% [at 8.39 µM] | activity change [3] 0.97% [at 5.22 µM, stronger effect = higher value] | activation [4] -0.0198% [at 6.97 µM] | activation [5] 2.23% [at 5.23 µM] | activity change, negative = cytotoxicity [6] -0.294% [at 5.99 µM] | activity change, negative = cytotoxicity [7] 1.88% [at 5.99 µM] | activity change, negative = cytotoxicity [8] -8.01% [at 5.99 µM] | activity, negative = inhibition [9] 19.6% [at 5.62 µM] | activation [10] 2.81% [at 7.02 µM] | activity, negative = inhibition [11] -1.41% [at 5.58 µM] | activation [12] -0.347% [at 6.97 µM] | activation [13] 4.27% [at 8.39 µM] | activity change, negative = inhibition [14] -3.28% [at 8.39 µM] | activity change, negative = inhibition [15] 0.0181% [at 8.39 µM] | activation [16] -13.5% [at 8.39 µM] | activity change, negative = inhibition [17] 5.33% [at 8.38 µM]
